# In the library only some 2.2% were active in any assay of this set; here they are far more common.
# EBNA-1 inh: EBNA-1 DNA-binding inhibitors, primary screen, biochemical, fluorescence polarization. inhibition, % at 14.8 µM. 300,000 tested, 0.34% active; in the data active = inhibition above about 28%
# dFosB act-1: activators of delta FosB homodimer, primary screen, biochemical, fluorescence polarization, TAMRA-CDK5 oligo, single point; purified delta FosB; percent of positive-control signal above neutral wells; 340,000 tested, 0.99% active; Protein FosB (Mus musculus), P13346; activation, % at 25 µM;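 active = mean activation above about 17%, with every replicate also reaching it, limit read from the data, passing the limit was not always enough; inconclusive = only one of the two conditions met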
# Target sequence (P13346 whole entry, looked up): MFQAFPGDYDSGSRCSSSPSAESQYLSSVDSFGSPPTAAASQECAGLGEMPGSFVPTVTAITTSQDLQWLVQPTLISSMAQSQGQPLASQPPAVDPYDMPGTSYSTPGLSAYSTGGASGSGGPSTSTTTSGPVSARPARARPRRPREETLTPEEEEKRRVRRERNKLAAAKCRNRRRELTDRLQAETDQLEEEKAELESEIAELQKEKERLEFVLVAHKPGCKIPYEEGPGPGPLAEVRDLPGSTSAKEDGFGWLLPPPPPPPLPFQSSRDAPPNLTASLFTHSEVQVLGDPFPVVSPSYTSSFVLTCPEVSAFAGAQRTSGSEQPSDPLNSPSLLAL
# NALP1 yeast inh: NALP1 inflammasome inhibitors in reconstituted yeast, colorimetric, S. cerevisiae, triplicate retest; S. cerevisiae NALP1/ASC/caspase-1 growth, X-gal OD620, 72 h; inhibition, % at 10 µM; 280,000 tested, 0.61% active; in the data active = inhibition mostly above about 24%, no sharp cut-off; inactive = mostly below about 32%
# ZTA counter: counter-screen for EBNA-1 inhibitors: inhibitors of Epstein-Barr virus ZTA; ZTA-DNA binding, fluorescence polarization; inhibition, % at 11 µM; 320,000 tested, 0.15% active; AID 2234; in the data active = inhibition above about 33%
# NLRP3 yeast inh: NALP3 inflammasome inhibitors in reconstituted yeast, primary screen, luminescence, uHTS; Yeast reconstituted NLRP3/ASC/caspase-1, beta-gal luminescence, 24 h; inhibition, % at 10 µM; 330,000 tested, 0.39% active; AID 2825, 2010;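 active = inhibition of 50% or more; inactive = inhibition below 50%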;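 note: plate controls were induced DMSO wells for no effect and uninduced yeast grown without galactose for full effect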
# PolyA inh: polyadenylation inhibitors in yeast reporter cells, primary screen, luminescence, S. cerevisiae. 300,000 tested, 0.02% active. S. cerevisiae SKY197-pL101 polyadenylation reporter, beta-gal luminescence; efflux-impaired pdr1/pdr3 knockout yeast; score 100 = 6 SD above DMSO. activity score, % at 12 µM;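 active = lowest replicate activity score at least 50, where 100 means six control SD above control mean; inconclusive = lowest score under 50 but half or more replicates reach 50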;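 note: yeast exposed to compound for 9 h at 30 °C; higher score means more reporter readthrough which indicates perturbed polyadenylation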
# dFosB act-2: activators of mouse delta FosB DNA binding, confirmation, biochemical, fluorescence polarization, TAMRA-CDK5 oligo, cherry-picked samples; shares compounds with dFosB act-1; purified delta FosB; normalised: neutral wells 0, positive control 100; activation, % at 24.9 µM; 2,400 tested, under 10 active;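 active = highest replicate activation at or above 34% and every replicate reaching that threshold; inconclusive = meets only one of the two criteria; inactive = meets neither criterion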;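 note: higher polarization means more probe DNA bound by delta FosB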
# * = called active by the depositor; ? = inconclusive; . = no result given.
SMILES,EBNA-1 inh,dFosB act-1,NALP1 yeast inh,ZTA counter,NLRP3 yeast inh,PolyA inh,dFosB act-2
O=C(NCCc1nnc2ccc(SCC(=O)N3CCCC3)nn12)c1ccccc1,-12,-5,5,2,1,6,.
O=C(CSc1nc(C2CC2)nc2c1cnn2-c1ccccc1)Nc1c[nH]c(=O)[nH]c1=O,-8,127*,26,2,12,-10,3
COc1ccc(-c2[nH]ncc2/C=N/NC(=O)c2ccc(Br)cc2)c(OC)c1,0,8,24,9,-3,16,.
COc1cccc(NC(=O)c2ccncc2)c1,-13,0,21,-12,5,4,.
COc1cc(/C=C(\C#N)c2nc3ccccc3[nH]2)ccc1OC(=O)c1ccco1,8,27*,26,-7,32,-13,4
Cc1ccc(S(=O)(=O)Nc2cccc(C(=O)N3CCC(C(N)=O)CC3)c2)cc1,.,-4,.,0,-12,.,.
Cc1ccc(C(=O)NC(NC(=O)c2ccc(C)cc2)C(Cl)Cl)cc1,-13,24*,37,-12,28,1,1
Cc1ccc(SC(c2ccc(C)cc2)C(Cn2cncn2)C(=O)c2ccccc2)cc1 (configuration not stated),-5,-5,-13,-8,6,-11,.
O=C(COC(=O)c1ccc([N+](=O)[O-])s1)NCc1ccccc1,1,-4,30,-12,4,3,.
O=C(Nc1ccc(NC(=O)c2ccco2)c(Cl)c1)c1ccc2c(c1)OCCO2,-4,60*,.,-3,-18,1,1
COc1ccc(Cl)cc1NC(=O)c1nnn(CC(=O)Nc2ccc3c(c2)OCO3)c1N,-4,21*,33,-7,11,-3,-2
COc1ccc2c(Cl)c(C(=O)N/N=C/c3ccncc3)sc2c1,-10,52*,13,0,24,-20,4
CCN(CC(=O)Nc1ccc(NC(C)=O)cc1)C(=O)c1cc(-c2ccccc2Cl)nc2ccccc12,.,-15,.,.,.,.,.
Cc1ccc(N(CC(=O)N(C)Cc2ccccc2)S(C)(=O)=O)cc1C,1,2,-22,-6,7,-10,.
COc1ccc(N(CC(=O)N2CCc3ccccc32)S(=O)(=O)c2c(C)n[nH]c2C)cc1,3,36*,4,5,12,1,2
COC(=O)c1ccc(N/C=C\C(=O)c2ccc3c(c2)OCO3)cc1,0,2,10,4,13,-13,.
O=C(CN1C(=O)C2CC=CCC2C1=O)Nc1nnc(SCc2c(Cl)cccc2Cl)s1 (configuration not stated),-12,39*,21,14,16,9,-6
OC(CNCCN1CCNCC1)Cc1ccccc1 (configuration not stated),.,-4,.,.,.,.,.
CCN(C(=O)CSc1n[nH]c(N)n1)C1CCCCC1,.,-10,.,.,0,.,.
Cc1ccc(CNC(=O)Cn2nnc(C(=O)Nc3cc(C)ccc3C)c2N)cc1,8,36*,16,5,-8,2,0
CCOc1cc(N2CCOCC2)c(OCC)cc1NC(=O)COC(=O)CCn1c(C)csc1=O,-6,-1,.,-25,20,1,.
Nc1c(C(=O)Nc2ccc3c(c2)OCCO3)nnn1Cc1ccc(F)cc1,13,0,.,19,13,?,.
CN1CCN(S(=O)(=O)c2cccc(C(=O)Oc3ccc(C(C)(C)C)cc3)c2)CC1,1,23*,.,-4,13,8,0
O=C1OC[C@H](Cc2ccc3c(c2)OCO3)/C1=C\c1ccc2c(c1)OCO2,15,-9,.,3,23,-6,.
Cc1nn(Cc2ccccc2)c(Cl)c1/C=C/C(=O)OC(C(=O)NC(N)=O)C(C)C (configuration not stated),11,50*,-15,7,24,4,-1
